KCNH2 WT inh: blocks the wildtype human KCNH2 potassium channel; AID 720551; hit rate 0.37% among 340,000; U2OS, BacMam KCNH2, thallium flux FluxOr; hits give low values; activity change, % at 1.84 µM;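 active means maximum activity change below -70%; inconclusive means maximum activity change between -70% and -50%; inactive means maximum activity change above -50%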; further: on the % scale 0 is the no-effect control and ±100 the full control effect
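U2OS cells were transduced with wild-type KCNH2 virus (2.03 x 10^8 / mL) for 4 h at room temperature, then cultured overnight at 37 C. Thallium flux was read with FluxOr dye. Rate constants were normalized to DMSO controls.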
p53 reactivator: restores transcriptional activity of mutant p53. H1299 p53-A138V BP100-luciferase reporter, luminescence, 24 h. Potency, µM (doses to about 92.2 µM), for inactives: at the highest dose activity change, positive = activation, most hits filed as activators. hit rate 0.063% among 320,000. AID 504706; active means well fitted activation curve with a large enough effect; inconclusive means small, poorly fitted or top-dose-only effect; inactive means no such curve, though single readings can be large or run the other way; further: potency means the concentration at half of the fitted maximal effect; % of control where 0% means no effect; nearly all actives have a fitted effect of over 45% in size
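p53-null H1299 cells stably carrying temperature-sensitive p53-A138V and a BP100-luciferase reporter were pinned with compounds (4-point, 1:5 series) and held 24 hrs at 37 deg C. Luminescence was read 10 min after detection reagent.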
TRPV1 ag: activates the human vanilloid receptor TRPV1; hit rate 0.19% among 320,000; Q8NER1; activation, % at 8.33 µM; AID 540275; TRPV1-expressing cells, Fluo-8 calcium influx, agonist mode; in the data active means activation above about 80%; inconclusive means between about 30% and that limit; further: 0% is about no effect
Target sequence (Q8NER1 whole entry, looked up): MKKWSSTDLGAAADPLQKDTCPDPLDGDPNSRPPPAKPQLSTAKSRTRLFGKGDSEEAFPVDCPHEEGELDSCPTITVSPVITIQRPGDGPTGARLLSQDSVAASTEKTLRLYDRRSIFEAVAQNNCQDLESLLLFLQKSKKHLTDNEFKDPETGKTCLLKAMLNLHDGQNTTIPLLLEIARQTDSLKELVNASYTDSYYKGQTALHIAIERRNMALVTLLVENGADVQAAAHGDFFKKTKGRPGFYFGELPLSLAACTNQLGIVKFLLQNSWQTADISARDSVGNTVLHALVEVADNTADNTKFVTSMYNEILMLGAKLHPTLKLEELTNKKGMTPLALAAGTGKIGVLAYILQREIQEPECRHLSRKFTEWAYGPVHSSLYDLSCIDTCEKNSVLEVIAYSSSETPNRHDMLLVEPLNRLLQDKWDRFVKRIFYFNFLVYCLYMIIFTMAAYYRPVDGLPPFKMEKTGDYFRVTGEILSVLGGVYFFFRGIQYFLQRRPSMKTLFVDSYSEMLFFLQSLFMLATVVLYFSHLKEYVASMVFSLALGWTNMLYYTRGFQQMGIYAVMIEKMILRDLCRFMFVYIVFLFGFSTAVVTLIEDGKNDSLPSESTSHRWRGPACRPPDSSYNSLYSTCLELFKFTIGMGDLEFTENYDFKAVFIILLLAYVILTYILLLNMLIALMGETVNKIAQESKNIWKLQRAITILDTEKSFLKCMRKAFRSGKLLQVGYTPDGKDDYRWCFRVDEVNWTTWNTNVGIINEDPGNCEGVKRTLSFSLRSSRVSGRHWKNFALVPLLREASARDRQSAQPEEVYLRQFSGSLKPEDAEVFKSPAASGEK
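TRPV1-expressing cells were cultured overnight at 35.5C and loaded with Fluo-8 calcium dye for 40 to 90 min at room temperature. After a 10 s baseline, compound was added and calcium influx was read kinetically for 3 min (ex 480/em 520 nm).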
TRPV1 potentiator: human TRPV1 potentiation | Q8NER1 | TRPV1-expressing cells, Fluo-8 calcium influx, capsaicin EC20 potentiation | potentiation, % at 8.33 µM | hit rate 0.02% among 320,000 | AID 540277; in the data active means potentiation above about 80%; inconclusive means between about 30% and that limit; further: 0% is about no effect
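TRPV1-expressing cells were cultured overnight at 35.5C and loaded with Fluo-8 calcium dye for 40 to 90 min at room temperature. After a 10 s baseline, compound was added and calcium influx was read kinetically for 3 min (ex 480/em 520 nm).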
KCNH2 3.1 block: blocks the human KCNH2 3.1 channel isoform; U2OS KCNH2 3.1, thallium flux FluxOr; hits give low values; activity change, % (tested at about 1.8 µM); hit rate 0.95% among 340,000; AID 720553;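 active means maximum activity change below -70%; inconclusive means maximum activity change from -70% to -50%; inactive means maximum activity change above -50%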;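 further: thallium influx rate constant from kinetic fluorescence after stimulation buffer; on the % scale 0 is the no-effect control and ±100 the full control effect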
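Measured as rate of thallium-driven FluxOr signal in transduced U2OS cells carrying the 3.1 channel, read kinetically for 2 min upon stimulation; values are rate constants scaled to DMSO control wells.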
ClpP mod: qHTS Assay for Activators of ClpP; Potency, µM (series often up to 57.5 µM), without a hit: at the top dose activity change, negative = active; hit rate 1.9% among 340,000; ATP-dependent Clp protease proteolytic subunit (Bacillus subtilis (strain 168)), P80244; purified B. subtilis ClpP, FRET peptide cleavage, 20 min; active means well fitted falling curve with a large enough effect; inconclusive means small, poorly fitted or top-dose-only effect; inactive means no such curve, though single readings can be large or run the other way; further: potency means the concentration at half of the fitted maximal effect; the source files actives as falling curves though it sought activators and does not explain the sign; nearly all actives have a fitted effect of over 65% in size
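Purified B. subtilis ClpP, 10 microg/mL final in Tris/HCl pH8 with KCl, BSA, glycerol and Tween-20, cleaved an Abz/nitrotyrosine-quenched decapeptide. Fluorescence (ex 320, em 430) was read at 0 and 20 min at room temperature. Delta was normalized to 5.8 microM ADEP and DMSO/no-enzyme controls.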
Starred values were filed as active, the others as inactive; ? = inconclusive; . = no result given. This is a sample that favours compounds with a hit; in the whole collection about 2.6% have one here.

SMILES	KCNH2 WT inh	p53 reactivator	TRPV1 ag	TRPV1 potentiator	KCNH2 3.1 block	ClpP mod
O=C(C[N+]1(CCO)CCOCC1)c1ccc(F)c2ccccc12	.	.	.	.	.	0%
CCOC(=O)CSc1nnc(CCCCCN2C(=O)c3cccc4cccc(c34)C2=O)o1	.	-1%	6	23	-6	3%
Cc1sc2ncnc(NCC(c3ccco3)N(C)C)c2c1C (configuration not stated)	10	-2%	86*	-9	0	0%
CCOc1ccccc1CNC(=O)c1ccc(Cn2c(SCc3ccccc3)nc3cccnc32)cc1	.	.	.	.	.	16µM*
COc1ccc(-n2c(SCC(N)=O)nnc2-c2ccco2)cc1	-8	-2%	1	-1	13	-1%
CCOC(CNc1ncnc2sc(-c3ccccc3)cc12)OCC	-4	-1%	27	-19	10	4%
O=C(/C=C\c1ccc2c(c1)OCO2)NC1CC(=O)N(c2ccccc2)C1 (configuration not stated)	.	.	.	.	.	4%
COc1cc(CNC(=O)c2cc(-c3cc(F)ccc3OCC3CCCO3)n[nH]2)cc(OC)c1 (configuration not stated)	.	.	.	.	.	-4%
CCOC(=O)N1CCc2c(sc3c2C(=O)NC(c2ccccc2)N3)C1 (configuration not stated)	0	4%	6	2	-23	28µM*
Cc1nn(-c2ccc(F)cc2)c2sc(C(=O)OCC(=O)N3CCC(C)CC3)cc12	14	7%	0	-22	0	22µM*
COc1ccccc1Oc1coc2cc(O)ccc2c1=O	-13	1%	-1	-6	-8	28µM*
CCc1cccc(NC(=O)CCN2C(=O)c3ccccc3Sc3ncccc32)c1	.	.	.	.	.	-2%
N#Cc1ccc(N2C(=O)[C@@H]3C(C(=O)c4ccc5ccccc5n4)=NN[C@@H]3C2=O)cc1	-98*	-1%	3	-9	0	1%
CCCn1cnc2c(SCCc3ccccc3)nc(N)nc21	10	.	.	.	-2	1%
Cc1ccc(CNS(=O)(=O)c2ccc(-c3cnc(C4CC4)o3)cc2)cc1	-14	-9%	6	27	-89*	4%
COc1ccccc1/C=C1\C=Cc2ccccc21	.	.	.	.	.	-6%
Cc1cccc(NC(=O)c2ccc(C(=O)c3ccccc3)o2)c1	-2	6%	28	-3	7	22µM*
CS(=O)(=O)Nc1ccccc1C(=O)OCc1cc(=O)n2nc(C3CCCCC3)sc2n1	.	.	.	.	.	-27%
Fc1ccc(/C=C/c2ccc3ccccc3n2)cc1	.	.	.	.	.	-20%
O=c1c2ccccc2nc2n1CCN2	21	12%	0	0	2	16µM*
CCOc1ccc2cc(C#N)c(SCC(=O)N3CCOCC3)nc2c1	13	?	-4	5	9	25µM*
COc1ccc(C2NC(c3ccc4c(c3)OCO4)=CC(c3ccccc3O)N2)cc1OC (configuration not stated)	.	.	.	.	.	-8%
CC(=O)N1N=C(c2ccc(Br)cc2)OC12CCCC2	-6	-3%	1	9	-3	1%
Cc1cccc(S(=O)(=O)c2c(N)n(Cc3ccco3)c3nc4ccccc4nc23)c1	-5	-4%	6	-4	15	6.3µM*
CC(=O)c1cccc(NS(=O)(=O)N(C)C)c1	5	?	-3	9	4	-1%
SMILES	KCNH2 WT inh	p53 reactivator	TRPV1 ag	TRPV1 potentiator	KCNH2 3.1 block	ClpP mod
Cc1cccc(OCc2ccc(-c3nc(C#N)c(N4CCC(C(N)=O)CC4)o3)o2)c1	.	.	.	.	.	4%
Cc1cccc(Cn2c(-c3cccc(Br)c3)nc3ccccc32)c1	.	.	.	.	.	32µM*
CC(N=Cc1cc([N+](=O)[O-])ccc1O)c1ccccc1 (configuration not stated)	-170*	3%	0	7	1	0%
CSc1ncc(C(=O)Nc2cc(C)cc(C)c2)c(-c2ccccc2)n1	.	.	.	.	.	-4%
CC1=C(C(=O)N(C)C)CC(CC(=O)NCCCCc2ccccc2)C(=O)N1Cc1ccc(C(C)(C)C)cc1 (configuration not stated)	1	.	.	.	-8	5%
COc1ccc2oc(C(=O)OCC(=O)Nc3ccccc3OC)c(C)c2c1	-2	8%	-2	8	-2	-1%
CCC(Sc1nc2cc(OC)c(OC)cc2c(=O)n1Cc1ccc(Cl)cc1)C(=O)NCCOC (configuration not stated)	.	.	.	.	.	2%
CC(=O)Nc1cc(-c2ccc(C(=O)N3CCOCC3)cc2)cn2c(-c3ccc(S(C)(=O)=O)cc3)cnc12	.	.	.	.	.	5%
Cc1cc(C)n2nc3nc4c(cc3c2n1)CCCC4	9	?	16	-4	-7	13µM*
COc1ccc(C(=O)Nn2cnc3scc(-c4cccs4)c3c2=O)c(O)c1	-44	?	1	2	9	32µM*
O=C(CN1C(=O)NC(c2ccccc2)(c2ccccc2)C1=O)N1CCN(c2ccccc2F)CC1	1	-3%	-1	4	-198*	2%
COc1ccc2oc(C(=O)OCC(=O)Nc3ccccc3)c(C)c2c1	-4	10%	4	4	-8	28µM*
CC(C)C(NC(=O)c1ccccc1NC(=O)C(C)(C)C)C(=O)N1CCOCC1 (configuration not stated)	-16	-3%	.	.	-12	-9%
CCCc1nn(C)c2c(=O)[nH]c(-c3ccccc3OCC)nc12	4	6%	?	1	-2	20µM*
CCn1nc(NC(=O)c2ccccn2)c2cc3cccc(C)c3nc21	4	24%	?	-7	5	32µM*
CCSc1nnc2c(n1)OC(c1sccc1C)N(C(C)=O)c1ccccc1-2 (configuration not stated)	.	.	.	.	.	-2%
Cc1ccc(/C=C/C(=O)N2CCc3ccccc3C2)cc1	-11	14%	80*	-3	-16	?
CCCCN(C)C(=O)c1nc2ccccn2c1CN1CCN(C/C=C/c2ccccc2)CC1	-32	-2%	0	10	-102*	.
CCCCCn1c(N2CCN(Cc3ccccc3)CC2)nc2c1c(=O)[nH]c(=O)n2C	?	-22%	22	-34	-75*	0%
COc1cc2cc(C(=O)O)n(C)c2c(OC)c1OC	-2	1%	-1	-8	-15	13µM*
CNc1ccc(C=O)cc1Cl	.	.	.	.	.	-6%
CC[N+]1(CC)CC2=Cc3c(ccc4ccccc34)CC2C1 (configuration not stated)	0	-4%	-2	2	-5	25µM*
CC1CCN(C(=O)c2ccc([N+](=O)[O-])o2)CC1	-2	14%	-1	2	-72*	.
Cc1nnsc1-c1nc2ccccc2[nH]1	3	1%	5	-18	15	25µM*
Cc1ccc(Nc2nnc(SCC(=O)NCC3CCCO3)s2)cc1 (configuration not stated)	-3	8%	.	.	16	-3%
